# FLuc counter: qHTS profiling assay for firefly luciferase inhibitor/activator using purifed enzyme and Km concentrations of substrates (counterscreen for miR-21 project); Luciferin 4-monooxygenase (Photinus pyralis), P08659; 360,000 compounds, 6.9% hits; AID 588342, 2011; Potency, µM (highest dose often 57.5 µM), without a hit: top-dose activity change, negative = inhibition, usual class: inhibitors; purified FLuc, Km substrates, luminescence inhibition;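 further: plate controls were vehicle for no effect and reference inhibitor for full effect; nearly all actives have a fitted effect of over 55% in size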
# Target sequence (P08659 whole entry, looked up): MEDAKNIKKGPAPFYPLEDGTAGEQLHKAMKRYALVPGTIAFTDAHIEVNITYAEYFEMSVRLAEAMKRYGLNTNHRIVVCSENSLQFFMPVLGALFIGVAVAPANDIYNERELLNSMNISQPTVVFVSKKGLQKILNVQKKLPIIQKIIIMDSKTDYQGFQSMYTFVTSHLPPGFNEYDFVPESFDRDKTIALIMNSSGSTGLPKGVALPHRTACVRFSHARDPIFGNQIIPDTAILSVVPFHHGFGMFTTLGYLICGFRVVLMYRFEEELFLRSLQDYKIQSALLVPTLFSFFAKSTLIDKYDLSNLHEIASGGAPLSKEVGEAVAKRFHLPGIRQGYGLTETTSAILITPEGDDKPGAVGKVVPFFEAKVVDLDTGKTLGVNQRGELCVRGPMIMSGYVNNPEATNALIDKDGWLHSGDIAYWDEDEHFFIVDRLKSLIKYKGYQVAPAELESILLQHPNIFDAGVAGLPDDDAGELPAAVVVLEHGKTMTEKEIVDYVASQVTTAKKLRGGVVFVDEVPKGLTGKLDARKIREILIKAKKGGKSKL
#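 Purified P. pyralis luciferase (10nM final) with 10uM D-luciferin and 10uM ATP (Km levels) in 50mM Tris acetate pH 7.5, 10mM Mg acetate, 0.01% Tween-20, 0.05% BSA; qHTS 6-point titration, ~60 µM downward; luminescence read.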
# KinaseGlo FLuc: Counterscreen for Luciferase (Kinase-Glo TM) Inhibition | 200,000 compounds, 0.28% hits | Kinase-Glo luciferase, ATP luminescence, 8 min | Luciferin 4-monooxygenase (Photuris pensylvanica), Q27757 | Potency, µM (highest dose often 38.3 µM), without a hit: at the top dose activity change, negative = inhibition, actives largely listed as inhibitors; further: on the % scale 0 is the no-effect control and ±100 the full control effect; nearly all actives have a fitted effect of over 60% in size
#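 Substrate mix (final 50 mM imidazole pH 7.2, 50 mM KCl, 7 mM MgCl2, 10 uM ATP, 0.01% Tween 20, 0.05% BSA) plus pin-tool compound, then Kinase-Glo detection mix; 8 min ambient, luminescence read.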
# ELG1 genotox: qHTS screen for small molecules that induce genotoxicity in human embryonic kidney (HEK293T) cells expressing luciferase-tagged ELG1 | AID 504466, 2011 | 330,000 compounds, 1.3% hits | HEK293T ELG1-luciferase reporter, luminescence, 16 h | Potency, µM (doses to about 46 µM), without a hit: top-dose activity change, positive = activation, usual class: activators; further: % of control where 0% means no effect; nearly all actives have a fitted effect of over 60% in size
#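 ELG1-luciferase HEK293T cells, 2,000/well; compound pinned in; 16 hr, 37 °C, 5% CO2; ONE-Glo, 30 min RT; luminescence on CCD imager.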
# SMN2 splice enh: qHTS Assay for Enhancers of SMN2 Splice Variant Expression; HEK293 SMN2-luciferase splicing reporter, luminescence, 30-36 h; Potency, µM (top dose mostly 46.1 µM), without a hit: top-dose activity change, positive = activation, actives largely listed as activators; 210,000 compounds, 2.8% hits; AID 1458, 2008; further: % of control where 0% means no effect; nearly all actives have a fitted effect of over 55% in size
#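 HEK293 cells carry an SMN2 […]–luciferase reporter in which exon 7 inclusion puts luciferase in frame. Cells were plated 10-12 h before compound addition, then incubated 30-36 h at 37C. ONE-Glo luminescence was read; sodium butyrate at 4.5 mM final served as control.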
# Rab9 promoter act: qHTS Assay for Rab9 Promoter Activators; Huh7 Rab9 promoter-luciferase reporter, luminescence, 24 h; Potency, µM (series often up to 9.22 µM), without a hit: top-dose activation, negative = inhibition, hits mostly activators; 320,000 compounds, 2.8% hits; AID 485297, 2010; further: % of control where 0% means no effect; nearly all actives have a fitted effect of over 60% in size
#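 Rab9 promoter-driven luciferase in stably transfected Huh7 cells; 1500 cells/well rested 2 h, exposed to compound in DMSO for 24 h at 37 °C, 5% CO2. Luminescence read 10 min after adding luciferase reagent at ambient temperature.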
# NPC1 prom act: qHTS Assay for NPC1 Promoter Activators; AID 485313, 2010; 320,000 compounds, 2.4% hits; Huh7 NPC1 promoter luciferase reporter, 24 h; Potency, µM (highest dose often 9.22 µM), for the others: at the highest dose activation, actives largely listed as activators; further: % of control where 0% means no effect; nearly all actives have a fitted effect of over 60% in size
#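 Luminescence read-out of NPC1 promoter-driven luciferase in stably transfected Huh7 cells; compounds delivered in DMSO and left 24 h at 37C, 5% CO2, qHTS titration format.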
# Numbers without * were called inactive; ? = inconclusive; . = not tested or not shown; [ ] = dose if it differs, or a comment. This is a sample that favours compounds with a hit; in the whole collection about 7.3% have one here. The call rests on the fitted dose curve; in most records, active means well fitted curve in the direction sought with a large enough effect; inconclusive means small, poorly fitted or top-dose-only effect, or another doubt; inactive means no such curve, though single readings can be large; an effect the other way counts as inactive or inconclusive. Potency means the concentration at half of the fitted maximal effect.
SMILES,FLuc counter,KinaseGlo FLuc,ELG1 genotox,SMN2 splice enh,Rab9 promoter act,NPC1 prom act
CCOC(=O)CNc1c(-c2ccc(OC)cc2)nc2ccc(Cl)cn12,8.5µM*,-5%,?,?,0%,4%
COc1ccc(CNC(=O)CN2C(=O)COc3ccc(S(=O)(=O)N4CCCCCC4)cc32)cc1,-14%,.,.,.,.,.
COc1ccc(-c2nnc(SCC(=O)NCc3ccccc3)nc2-c2ccc(OC)c(OC)c2)cc1OC,-2%,.,.,.,.,.
O=[N+]([O-])c1cccc(C2=N[C@@H](Cc3ccccc3)CO2)c1,.,0%[39.9 µM],.,.,.,.
O=C(Nc1ccc(S(=O)(=O)Nc2cnc3ccccc3n2)cc1)c1ccc(Br)o1,17µM*,-2%,-6%,-26%,-5%,0%
CCCCNC(=O)Nc1ccc(C2SCCS2)cc1,15µM*,.,?,.,?,?
CCCN(CCC)CCNC(=O)CCC(=O)Nc1ccc2nc(N3CCOCC3)cc(C)c2c1,-1%,.,?,.,3.5µM*,?
CC(C)c1ccc(CNc2ncccn2)cc1,13µM*,.,?,.,?,?
COc1ccc(/C=C2\SC(N)=NC2=O)cc1,15µM*,.,4%,.,25%,2%
COc1cccc(-c2csc(N3CCC(C(N)=O)CC3)n2)c1,17µM*,.,.,.,.,.
O=S(=O)(c1ccccc1)N1CCC2(CCN(c3cccc(-c4ccccc4)c3)CC2)CC1,.,-5%,.,-36%,.,.
O=C(O)c1ccc2oc(=O)c(S(=O)(=O)c3ccc(F)cc3)cc2c1,1%,.,2%,.,0%,1%
Cc1cc(N2CCOCC2)nc2ccc(NC(=O)C3CCC(C)CC3)cc12 (stereo not given),1%,-1%,-2%,-16%,5%,-7%
C/C(=N\NC(=S)NCc1ccccc1)c1ccc(C(C)(C)C)cc1,1%,0%,-3%,-30%,-1%,-1%
CNC(=O)NC(=O)C(C)OC(=O)c1c2c(nc3ccccc13)/C(=C/c1cccs1)CC2 (stereo not given),6µM*,3%,-17%,?,-34%,-32%
NS(=O)(=O)c1cccc(NC(=O)c2ccc3nc[nH]c3c2)c1,19µM*,.,-1%,.,-6%,-5%
O=C(Nc1ncccc1O)c1ccc2c(c1)OCO2,?,.,?,.,3.5µM*,4µM*
COc1ccc(C(=O)/C=C/c2cccs2)c(OC(=O)c2cccc([N+](=O)[O-])c2)c1,4.8µM*,0%,8%,?,?,27%
COc1ccc(NC(=O)c2ccco2)c([N+](=O)[O-])c1,21µM*,0%,?,35µM*,2.5µM*,?
COc1ccc(C(=O)NCCn2cc(SCC(=O)NCCc3ccc(OC)c(OC)c3)c3ccccc32)cc1,?,.,.,-10%,.,.
COc1ccccc1N1CCN(C(=O)CN2C(=O)COc3ccc(S(=O)(=O)N4CCOCC4)cc32)CC1,0%,.,.,4%,.,.
CN(Cc1ccon1)Cc1cn(C)nc1-c1cccc(Cl)c1,5.4µM*,-1%,?,.,?,?
CCc1cc(/C(Cc2csc(C)n2)=N/O)c(O)cc1O,0%,-3%,0%,-63%,-16%,-1%
Cc1cccc(CNC(=O)c2oc3c(c2C)-c2nn(Cc4ccccc4Cl)cc2CC3)c1,-10%,.,.,.,.,.
CCc1cc(/C(Cc2ccc3ccccc3n2)=N\O)c(O)cc1O,2%,-6%,1%,-14%,1%,-3%
SMILES,FLuc counter,KinaseGlo FLuc,ELG1 genotox,SMN2 splice enh,Rab9 promoter act,NPC1 prom act
Cc1ccc(-c2cn3c(n2)sc2cc(C(=O)NCc4cccs4)ccc23)cc1,-14%,.,.,.,.,.
COc1ccc(NC(=O)c2cc3cccc(OC)c3oc2=Nc2ccc(C(=O)O)cc2)cc1OC,-1%,-1%,6%,10%,-7%,-5%
Cc1ccc2c(CC(=O)Nc3ccc(N4CCN(C)CC4)cc3C)coc2c1,8.5µM*,-1%,-1%,-3%,5%,?
CCOc1ccc(/C=N/Nc2nc(=O)[nH]nc2C)cc1OC,-11%,.,7%,.,0%,-3%
CCn1ccc2cc(S(=O)(=O)N3CCC(C(=O)NCc4ccc(OC)cc4)CC3)ccc21,-11%,.,.,.,.,.
N/C(=N\OC(=O)c1ccc(Cl)cc1[N+](=O)[O-])c1cccnc1,24µM*,.,?,.,?,25%
CCOC(=O)CN1C(=O)S/C(=C\c2ccc(-c3ccc(C(=O)O)c(Cl)c3)o2)C1=O,-9%,.,-2%,.,9%,-4%
CCc1ccc(-n2c(CCC(=O)O)ccc2-c2cccs2)cc1,13µM*,.,.,2%,.,.
COc1cc(NC(=O)c2cc(-c3cccc(OC)c3)n[nH]2)cc(OC)c1,12µM*,.,.,.,.,.
O=C(OCC(=O)c1ccc(Cl)s1)c1ccccn1,7.6µM*,-16%,-1%,5%,0%,0%
CC1=NN(C(N)=S)C(=O)C1N=Nc1cccc(Cl)c1 (stereo not given),17µM*,.,?,.,?,?
COc1ccc(C2CC(c3ccc4ccccc4c3)=NN2C(=O)COC(=O)C2CCC(=O)N2)cc1 (stereo not given),24µM*,0%,?,14µM*,1.1µM*,1.6µM*
Cc1cc(Cl)ccc1OCC(=O)N(Cc1sccc1C)C1CCS(=O)(=O)C1 (stereo not given),-13%,.,.,2%,.,.
COc1cc(NC(=O)c2nc3nc(C)cc(C(F)F)n3n2)c(OC)cc1Cl,2%,.,.,-6%,.,.
Cc1ccc(F)cc1N=Cc1c(O)c2ccccc2oc1=O,?,.,3%,.,2%,-5%
COc1ccc(NC(=O)Nc2ccc(C)cc2OC(F)F)cc1OC,-1%,3%,-6%,-44%,-1%,-5%
O=C(N/N=C\C=C\c1ccc2c(c1)OCO2)c1cccnc1,17µM*,0%,4%,-1%,3%,8%
CNC1CCC(c2ccc(Cl)c(Cl)c2)c2ccccc21 (stereo not given),.,-3%,.,.,.,.
O=C(O)C[C@H]1OCC=C2C[N@@+]3([O-])CC[C@]45c6ccccc6N[C@@H]4[C@@H]1[C@H]2C[C@H]53,.,-6%[7.66 µM],.,8%[9.22 µM],.,.
O=C(/C=C/c1ccccc1)NC1CCSC1=O (stereo not given),?,-5%,12%,16µM*,21%,25%
CSc1ccc(Cl)c(C(=O)Nc2ccc(Cl)cn2)c1,-10%,-1%,-4%,.,-11%,-13%
Cc1ccc(-c2csc(NC(=O)C3=NN(c4ccccc4)C(=O)CC3)n2)cc1,8.5µM*,-1%,-13%,-52%,-29%,-7%
COc1ccc2c(c1)sc1nc(-c3ccccc3)cn12,0.034µM*,10µM*,?,0.4µM*,?,-14%
CCOC(=O)c1[nH]c(C)c(C(=O)Nc2ccc(F)cc2)c1C,3%,-1%,21%,6%,-5%,1%

# Screening data from PubChem.
